Assay in all cases: NCI-60 one-dose screen, 48 h (100 = growth as untreated, 0 = no growth, -100 = all killed)
One assay deals with DU-145 prostate. The following applies: 10 µM unless noted.
Another assay relates to K-562 leukemia. Particulars: 10 µM unless noted.
Another assay has as its system MALME-3M melanoma. Particulars: 10 µM unless noted.
For a further assay, the system named is MDA-MB-231 breast. The following applies: 10 µM unless noted.
The subject of the next assay is RXF 393 renal. The following applies: 10 µM unless noted.
The next assay has as its system SF-268 CNS. Particulars: 10 µM unless noted.
For the next assay, the system named is SF-295 CNS. Particulars: 10 µM unless noted.
The next assay has as its system SF-539 CNS. Particulars: 10 µM unless noted.
Another assay deals with UACC-257 melanoma. Particulars: 10 µM.
For a further assay, the system named is M14 melanoma. The following applies: 10 µM unless noted.

Compounds without any hit were thinned out: in the full panel of roughly 83,000, 20% have a hit.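 Note: values are percent growth. 100 is the growth of untreated cells, values between 100 and 0 indicate rising inhibition; between -100 and 0 indicates cell death.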 A number with no mark means an inactive call. Active and inactive are the calls of the source. How the source made its calls: active means growth percent below 10; inactive means the rest.

Turning to `Clc1nc(-c2cccnc2)nc2sc3c(c12)CCCCCC3`, the growth was 109% with DU-145 prostate; 101% with K-562 leukemia; 103% in the assay on MALME-3M melanoma; 97.7% in the assay on MDA-MB-231 breast; 116% with RXF 393 renal; 95.7% with SF-268 CNS. In addition, the growth was 92.9% in the assay on SF-295 CNS, 96.6% in the assay on SF-539 CNS, 93.1% with UACC-257 melanoma and 107% with M14 melanoma.
Turning to `O=C(CNC1CCCCC1)Nc1ccc(-c2nc3ccccc3s2)cc1`, the growth in the assay on DU-145 prostate is 89.3%; in the assay with K-562 leukemia it was 49.5%; with MALME-3M melanoma, 105%; in the assay with MDA-MB-231 breast it was 46.2%; with RXF 393 renal, 68.5%; with SF-268 CNS, 78.4%. Also, the growth is 85.9% in the assay with SF-295 CNS, 87.5% with SF-539 CNS, 105% in the assay with UACC-257 melanoma and 89.4% in the assay on M14 melanoma.
For the compound `CC(C)(C)OC(=O)N[C@@H](Cc1ccccc1)C(=O)N(Cc1ccccc1)C1(C(=O)NCc2ccccc2)CCN(Cc2ccccc2)CC1`, the growth was 75.6% in the assay with DU-145 prostate; 11% with K-562 leukemia; 25.6% with MALME-3M melanoma; 22.9% with MDA-MB-231 breast; 61.9% with RXF 393 renal; 58.5% in the assay on SF-268 CNS. Also, the growth was 39.2% in the assay on SF-295 CNS, 47.2% in the assay on SF-539 CNS, 24.2% in the assay with UACC-257 melanoma and 40.2% with M14 melanoma.
`CC(=O)n1cc([C@H]2CC[C@H](c3cn(C(C)=O)c4ccccc34)c3c2[nH]c2ccccc32)c2ccccc21`: the growth was 93.2% in the assay on DU-145 prostate; 69.9% in the assay on K-562 leukemia; 91.4% in the assay on MALME-3M melanoma; 70.8% in the assay on MDA-MB-231 breast; 96.5% in the assay with RXF 393 renal; 76.9% with SF-268 CNS. Besides, the growth with SF-295 CNS is 80%; in the assay with SF-539 CNS it was 92.7%; with UACC-257 melanoma it was 89.5%; in the assay on M14 melanoma it was 79.1%.
For the compound `CC(C)C[C@H](NC(=O)Cn1ccc(NCc2ccccc2)cc1=O)B(O)O`, the growth was 36.6% in the assay on DU-145 prostate; 15.6% in the assay with K-562 leukemia; -21.2% (active) in the assay on MALME-3M melanoma; 28% in the assay on MDA-MB-231 breast; -51.7% (active) in the assay with RXF 393 renal; 3.08% (active) in the assay with SF-268 CNS. The growth is 28.4% with SF-295 CNS, -29.4% (active) in the assay on SF-539 CNS, -3% (active) with UACC-257 melanoma and -17% (active) in the assay with M14 melanoma.
Regarding `Cc1nc(Nc2cccnc2)sc1C(=O)/C=C/c1ccc(F)cc1`, the growth is 9.5% (active) with DU-145 prostate; 11.4% in the assay with K-562 leukemia; 88.1% with MALME-3M melanoma; 89.2% in the assay on MDA-MB-231 breast; 18.1% in the assay on RXF 393 renal; 42.1% with SF-268 CNS. The growth in the assay on SF-295 CNS was 42.4%; in the assay on SF-539 CNS it was 18.2%; in the assay with UACC-257 melanoma it was 73.5%; in the assay with M14 melanoma it was 25.5%.
Turning to `COc1cccc(-c2nc3sccn3c2-c2ccnc(NCCNS(=O)(=O)c3ccccc3)n2)c1`, the growth in the assay with DU-145 prostate was 65.8%; in the assay on K-562 leukemia, 36.9%; with MALME-3M melanoma, 66.6%; in the assay on MDA-MB-231 breast it was 63.5%; in the assay on RXF 393 renal it was 64.2%; in the assay on SF-268 CNS, 62.7%. For the same compound, the growth in the assay on SF-295 CNS is 63.6%; in the assay on SF-539 CNS it was 79.9%; with UACC-257 melanoma, 81.4%; in the assay on M14 melanoma it was 35.8%.
Regarding `NS(=O)(=O)c1ccc(NCC(=O)Nc2ccc(-c3nc4ccccc4s3)cc2)cc1`, the growth with DU-145 prostate was 47%; in the assay with K-562 leukemia it was 8.38% (active); with MALME-3M melanoma, 53.6%; in the assay with MDA-MB-231 breast it was 45%; in the assay with RXF 393 renal, 99.9%; with SF-268 CNS, 25.1%. For the same compound, the growth in the assay on SF-295 CNS is 98.8%; in the assay with SF-539 CNS, 91.4%; with UACC-257 melanoma, 97.2%; in the assay with M14 melanoma it was 45.6%.
Take `COc1ccc(-c2nc3sccn3c2-c2ccnc(NCCCNS(=O)(=O)c3ccc(C)cc3)n2)cc1`: the growth is 34.1% in the assay on DU-145 prostate; 19.9% with K-562 leukemia; 54.7% in the assay with MALME-3M melanoma; 23.5% in the assay on MDA-MB-231 breast; 34.6% in the assay with RXF 393 renal; 38.1% with SF-268 CNS. Besides, the growth was 21.4% in the assay with SF-295 CNS, 56.9% with SF-539 CNS, 40% in the assay on UACC-257 melanoma and 23.2% in the assay with M14 melanoma.
Turning to `Cc1cc(C)c(S(=O)(=O)N2CCN(c3cc4c(cc3F)c(=O)c(C(=O)O)cn4C3CC3)CC2)c(C)c1`, the growth is 71.4% with DU-145 prostate; 63.5% in the assay with K-562 leukemia; 59.7% in the assay on MALME-3M melanoma; 84.6% with MDA-MB-231 breast; 51.3% in the assay on RXF 393 renal; 56.7% in the assay on SF-268 CNS. For the same compound, the growth in the assay with SF-295 CNS was 33.3%; in the assay with SF-539 CNS, 46.5%; in the assay with UACC-257 melanoma, 86.9%; with M14 melanoma, 63.5%.
For the compound `O=C(Nc1ccc(OCc2nnc(-c3ccc(Cl)cc3)o2)c(F)c1)Nc1ccc(Cl)c(Cl)c1`, the growth in the assay with DU-145 prostate was 34.4%; with K-562 leukemia it was 67.3%; with MALME-3M melanoma it was 33.4%; in the assay with MDA-MB-231 breast it was 26.3%; with RXF 393 renal, 50.7%; in the assay with SF-268 CNS, 53.3%. The growth with SF-295 CNS was 62.5%; with SF-539 CNS, 45%; in the assay on UACC-257 melanoma, 74.4%; with M14 melanoma, 61.5%.
In the case of `COc1ccc(C(=O)c2cc(OC)c(OC)c(OC)c2)cc1/C=C/C(=O)c1ccc(O)cc1`, the growth was 26.4% with DU-145 prostate; 19% in the assay with K-562 leukemia; 91.6% in the assay on MALME-3M melanoma; 35% in the assay with MDA-MB-231 breast; 35.1% in the assay on RXF 393 renal; 12.8% in the assay with SF-268 CNS. Further, the growth in the assay with SF-295 CNS is 29.9%; in the assay on SF-539 CNS, 0.251% (active); with UACC-257 melanoma it was 36%; in the assay on M14 melanoma, 15.8%.
On to `CCC1CCc2nc3sc(C(=O)Nc4ccccc4C)c(N)c3cc2C1` (stereo not given), for which the growth in the assay with DU-145 prostate is 22.7%; in the assay with K-562 leukemia, 24.1%; in the assay on MALME-3M melanoma, 28.3%; in the assay on MDA-MB-231 breast, 66.6%; with RXF 393 renal, 26.1%; in the assay with SF-268 CNS, 49.9%. In addition, the growth in the assay with SF-295 CNS is 15.3%; in the assay on SF-539 CNS, 23.9%; in the assay on UACC-257 melanoma, 54.2%; in the assay with M14 melanoma it was 19.8%.

For the origin of these results see PubChem BioAssay (NCI).
